Laboratory results taken from PubChem BioAssay (NCI).
Compounds without any hit were thinned out: in the full panel of roughly 79,000, 15% have a hit. Cut-off read from the data, not from the text of the source: active = growth inhibition above about 70%; inactive = the rest.

Experiments:
[1] = NCI Yeast Anticancer Drug Screen. Data for the rad50 strain (AID 155);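 note: 0% = growth of vehicle-only cultures of the same strain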; settings: S. cerevisiae rad50 strain growth inhibition; at 50.0 µM; stronger effect = higher value
Procedure, shortened: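 Relative growth inhibition (compound vs vehicle) was measured in yeast with a defined repair-gene alteration.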

[2] = NCI Yeast Anticancer Drug Screen. Data for the mec2-1 strain (AID 157); settings: S. cerevisiae mec2-1 strain, at 50.0 µM, stronger effect = higher value
Procedure, shortened: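 Test agents were screened against the mec2-1 yeast strain, with defined DNA repair or cell cycle alteration. Growth was scored as inhibition against vehicle-only controls.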

[3] = NCI Yeast Anticancer Drug Screen. Data for the sgs1 mgt1 strain (AID 161);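 note: 0% = growth of cultures given vehicle only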; settings: S. cerevisiae sgs1 mgt1 strain, at 50.0 µM, stronger effect = higher value
Procedure, shortened: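 Genetically altered yeast, compound exposure, growth inhibition relative to vehicle.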

[4] = NCI Yeast Anticancer Drug Screen. Data for the cln2 rad14 strain (AID 165);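 note: 0% = growth equal to vehicle treated cultures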; settings: S. cerevisiae cln2 rad14 strain, at 50.0 µM, stronger effect = higher value
Procedure, shortened: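 Growth of compound-exposed yeast (cln2 rad14 genotype) measured and expressed as inhibition relative to vehicle.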

[5] = NCI Yeast Anticancer Drug Screen. Data for the bub3 strain (AID 167); settings: S. cerevisiae bub3 mutant strain, at 50.0 µM, stronger effect = higher value
Procedure, shortened: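 Screening used yeast with an engineered genetic alteration affecting cell cycle control. Compound-exposed cultures were compared with vehicle cultures, and reduced growth was taken as inhibition.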

[6] = NCI Yeast Anticancer Drug Screen. Data for the mlh1 rad18 strain (AID 175); settings: S. cerevisiae mlh1 rad18 strain growth inhibition; at 50.0 µM; stronger effect = higher value
Procedure, shortened: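 In this whole-cell yeast screen, a strain with altered DNA damage repair is challenged with compound, and its growth is measured against matched vehicle-treated controls.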

Measured: growth inhibition

O=C(O)CCC(CCC(=O)O)(C(=O)O)C(=O)O
inactive: [1] 5.8% | [2] -7.85% | [3] -6.1% | [4] -41% | [5] -0.85% | [6] 2.9%

CCOCC1c2ccccc2CCN1Cc1c[nH]c2ccccc12 (centres undefined)
inactive: [1] 9.65% | [2] -21.2% | [3] -2.85% | [4] -5.15% | [5] 0.6% | [6] -4.55%

O=C(CCC(=O)C1Cc2ccccc2C1=O)Nc1cccc(C(F)(F)F)c1 (centres undefined)
inactive: [1] -38.8% | [2] -42% | [3] -18.8% | [4] -1.5% | [5] -22.9% | [6] -30.7%

Cc1ccc(N(CN2C(=O)CCC2=O)CS(=O)(=O)c2ccc(Cl)cc2)cc1
inactive: [1] 10.4% | [2] 3.5% | [3] -0.45% | [4] 14.7% | [5] -3.4% | [6] -19.6%

Cc1ccc(S)c(C(O)(C(F)(F)F)C(F)(F)F)c1
inactive: [1] -4.75% | [2] 3.65% | [3] 11.7% | [4] 3.55% | [5] 8.3% | [6] 23.2%

CCCCCCCCCCCCCCCCN1c2ccccc2C(C)(C)C12C=Cc1cccc([N+](=O)[O-])c1O2 (centres undefined)
inactive: [1] 2.85% | [2] -0.6% | [3] 13.7% | [4] 14.2% | [5] -3.1% | [6] -3.2%

COc1cccc(-n2cnc3c(=S)nc[nH]c32)c1
inactive: [1] 4.2% | [2] -9.3% | [3] 9.7% | [4] -41.6% | [5] -4.85% | [6] 1.9%

Oc1ccc(NCc2ccccc2)cc1
inactive: [1] 32.9% | [2] 8.45% | [3] 16.9% | [4] -3.15% | [5] 21.6% | [6] 16.9%

COc1ccc2c(C(=O)O)cc3c4ccccc4ncc3c2c1
inactive: [1] 9.4% | [2] 6.65% | [3] -6.75% | [4] 26.9% | [5] -17.9% | [6] -13.2%

COc1ccc(NC(=O)Oc2ccccc2-c2ccccc2)cc1
inactive: [1] 1.1% | [2] 14.3% | [3] -1.7% | [4] -18.1% | [5] -6.7% | [6] -12.3%

CN(/N=C/C=N/N(C)C1=NCCCN1)C1=NCCCN1
inactive: [1] -0.95% | [2] 1.15% | [3] 3.8% | [4] 9.1% | [5] 13.2% | [6] -6.35%

COc1cc([N+](=O)[O-])ccc1NC(=O)C(Br)C(Br)C(=O)O (centres undefined)
inactive: [1] -6.6% | [2] 5.15% | [3] -12.5% | [4] -28.1% | [5] -0.35% | [6] 16.4%

CCOC(=O)CCc1cnc[nH]1
inactive: [1] -60.5% | [2] -8.95% | [3] -3.05% | [4] -14.1% | [5] -4.55% | [6] -0.75%

Cn1cnc2c([nH]c(=O)n2C2OC(CO)C(O)C2O)c1=N (centres undefined)
inactive: [1] 13.5% | [2] 1.05% | [3] 2% | [4] -35.4% | [5] 3.55% | [6] 9.55%

CCCOc1ccc(C(N)=S)c2ccccc12
inactive: [1] -0.25% | [2] 1.1% | [3] 8.45% | [4] -28.2% | [5] 20.2% | [6] 12.3%

C/C(=N\Nc1ccc([N+](=O)[O-])cc1[N+](=O)[O-])C1(C)CC=CCC1C (centres undefined)
inactive: [1] -3.9% | [2] -3.35% | [3] 0.4% | [4] 6.05% | [5] -1.7% | [6] -1.45%

OC1(c2cccc(Cl)c2)C2=NCCCN2c2ccccc21 (centres undefined)
inactive: [1] 5.05% | [2] 8.45% | [3] 6.7% | [4] 21.6% | [5] -28.4% | [6] 5.75%

N=c1nc2n(cc1F)C1OC(CO)C(O)C1O2 (centres undefined)
inactive: [1] -18.1% | [2] 7.7% | [3] 15.3% | [4] -37.3% | [5] -0.1% | [6] -8%

CN1C=CC(=Cc2ccccc2)C=C1
inactive: [1] 3.3% | [2] 5.85% | [3] -6.45% | [4] -25% | [5] -10.8% | [6] 1.4%

O=C(O)c1ccc(C2=Cc3cc(Cl)ccc3OC2)cc1
inactive: [1] 19.6% | [2] -5.1% | [3] -19.4% | [4] 26.2% | [5] -15.1% | [6] -11.1%

COc1nnc(-c2ccccc2)c(-c2ccccc2)n1
inactive: [1] 13.2% | [2] 20.3% | [3] -2.25% | [4] -9.6% | [5] 25.5% | [6] 6.5%

COc1cccc2c1C(=N)c1c(O)c3c(c(O)c1C2=O)C[C@@](O)(C(C)=O)C[C@@H]3OC1CC(N)C(O)C(C)O1 (some centres undefined)
inactive: [1] 42.5% | [2] -26.1% | [3] -11.7% | [4] 34.2% | [5] -4.35% | [6] 13.9%

O=c1c2c(sc3ccccc13)CCC2
inactive: [1] 1.95% | [2] 18.6% | [3] -1.55% | [4] 46.9% | [5] -11.8% | [6] -0.9%

CC1=C(c2ccc(C)cc2)NC(=S)C(C)C(c2ccc(C)cc2)=N1 (centres undefined)
inactive: [1] -11.2% | [2] -24.6% | [3] 15.3% | [4] 8.15% | [5] 0.95% | [6] 19.8%

C1=Cc2nc1c(-c1ccncc1)c1ccc([n-]1)c(-c1ccncc1)c1nc(c(-c3ccncc3)c3ccc([n-]3)c2-c2ccncc2)C=C1.[Zn+2]
inactive: [1] -20.6% | [2] -9.45% | [3] -8.95% | [4] 15.7% | [5] 18.9% | [6] -3.65%

CC(C)N(C(=O)C12C3C4C5(C#N)C3C1(C#N)C5C42C#N)C(C)C (centres undefined)
inactive: [1] -10.4% | [2] -9.9% | [3] -21.8% | [4] 1.5% | [5] -0.7% | [6] -27.4%

Nc1ccc(Sc2nnc(N)s2)cc1
inactive: [1] -26% | [2] -16.6% | [3] -53.1% | [4] 6.8% | [5] -31.4% | [6] -47.5%

COc1cccc(OC(=O)Nc2ccccc2)c1
inactive: [1] 2.6% | [2] -10.6% | [3] -9.85% | [4] -41.3% | [5] -20.6% | [6] 3.25%

Nc1nc(-c2ccc3c(ccc4ccccc43)c2)cs1
inactive: [1] 7.6% | [2] 15.5% | [3] 18.2% | [4] -46.3% | [5] 47.7% | [6] 28.2%

O=c1[nH]c(=S)[nH]c2c1CN(CCCN1CCOCC1)CN2
inactive: [1] 10.3% | [2] -8.7% | [3] -15.8% | [4] 3.2% | [5] -25.1% | [6] 5.45%

Cc1ccc(OCC2OC(n3cnc4nc(Nc5ccc(Cl)c(Cl)c5)nc(Cl)c43)CC2Oc2ccc(C)cc2)cc1 (centres undefined)
inactive: [1] 6.9% | [2] 10.8% | [3] -40.2% | [4] 14.1% | [5] -20.3% | [6] -33%

CCOC(=O)c1ccc(NC=O)cc1
inactive: [1] 4.1% | [2] 7.35% | [3] -8.75% | [4] -12.5% | [5] 1.95% | [6] -24.1%

O=[N+]([O-])c1cccc(C2OCC3(CO2)COC(c2cccc([N+](=O)[O-])c2)OC3)c1 (centres undefined)
inactive: [1] 2.95% | [2] -21.8% | [3] 6.5% | [4] 10.2% | [5] -3.1% | [6] 10.8%

OC1CCC2OC12 (centres undefined)
inactive: [1] 7.3% | [2] 0.55% | [3] 18.2% | [4] 0.4% | [5] -1.3% | [6] 2%

CCCOC(=O)CC(CC(=O)OCCC)C(=O)OCCC
inactive: [1] -10.9% | [2] 0.55% | [3] -3.75% | [4] -13.4% | [5] 37.2% | [6] -2.5%

Cc1ccc(-c2cc(-c3ccco3)nc(N)n2)o1
inactive: [1] -23.9% | [2] -9.1% | [3] 10.6% | [4] 4.3% | [5] 5.45% | [6] 1.75%

COC1(OC)C=NNc2nccn21
inactive: [1] 2.05% | [2] -2.5% | [3] 3.3% | [4] 19.6% | [5] -5.9% | [6] -5.3%

Cn1nc(-c2ccccc2)c(-c2cc(-c3ccccc3)n[nH]2)c(N)c1=O
inactive: [1] 18.9% | [2] 12.4% | [3] 20.8% | [4] 7.9% | [5] 19.7% | [6] 22.9%

COCn1c2ccc(OC(C)=O)cc2c2c(=O)oc(N(C)C)nc21
inactive: [1] -14.8% | [2] -31.6% | [3] -29.4% | [4] -5.5% | [5] -11.6% | [6] -11.7%
